From the supplement of paper PMC3414501
Structures can show the parent of a compound that is named as a salt.

Each molecule was assayed on S. cerevisiae AD1-9 (efflux-pump deficient), vegetative growth in YPD (assay: growth sensitivity score (doubling time z-score vs DMSO controls); higher = slower growth, strongly negative scores also mark growth inhibition (complete suppression), active = hit call of the paper).
In short: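 Yeast (Saccharomyces cerevisiae BY4741 and AD1-9) was grown in rich medium in microtiter plates from a starting OD600 of 0.065, with optical density read every 15 min over 24 hours. The growth sensitivity score was the difference between compound and solvent-only means, divided by the solvent-only standard deviation. Every experiment had eight solvent-only wells.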

Compound	growth sensitivity score
CN1CCCC(n2nc(Cc3ccc(Cl)cc3)c3ccccc3c2=O)CC1 (stereo not drawn) [Azelastine hydrochloride] (stock concentration (mM, diluted 1:100): 9.1)	11 (active)
CN1[C@@H]2CC[C@H]1C[C@@H](OC(=O)c1c[nH]c3ccccc13)C2 [Tropisetron hydrochloride] (stock concentration (mM, diluted 1:100): 7.7)	-2.07
O=C(O)c1cc(/N=N/c2ccc(S(=O)(=O)Nc3ccccn3)cc2)ccc1O [Sulfasalazine] (stock concentration (mM, diluted 1:100): 10)	-2.95
Nc1nc(O)c2ncn(CCC(CO)CO)c2n1 [Penciclovir] (stock concentration (mM, diluted 1:100): 10)	-0.22 (inactive)
O=C(c1ccccc1)c1ccc2n1CCC2C(=O)O (stereo not drawn) [Toradol] (stock concentration (mM, diluted 1:100): 6.8)	0.21 (inactive)
OC[C@H]1O[C@@H](n2cnc3c(N[C@H]4CCC[C@@H]4O)ncnc32)[C@@H](O)C1O (stereo partly drawn) (stock concentration (mM, diluted 1:100): 10)	-0.69 (inactive)
CC(C)c1nc(CN(C)C(=O)N[C@H](C(=O)N[C@@H](Cc2ccccc2)C[C@H](O)[C@H](Cc2ccccc2)NC(=O)OCc2cncs2)C(C)C)cs1 [Ritonavir] (stock concentration (mM, diluted 1:100): 10)	8.8 (active)
COc1cc(C(=O)NS(=O)(=O)c2ccccc2C)ccc1Cc1cn(C)c2ccc(NC(=O)OC3CCCC3)cc12 [Zafirlukast] (stock concentration (mM, diluted 1:100): 10)	40.9 (active)
CCOC(=O)O[C@]1(C(=O)OCCl)CC[C@H]2[C@@H]3CCC4=CC(=O)C=C[C@]4(C)[C@H]3[C@@H](O)C[C@@]21C [Loteprednol etabonate] (stock concentration (mM, diluted 1:100): 10)	5.74 (active)
C[C@@H]1C[C@H]2[C@@H]3CCC4=CC(=O)C=C[C@]4(C)[C@@]3(F)[C@@H](O)C[C@]2(C)[C@H]1C(=O)CO [Desoximetasone] (stock concentration (mM, diluted 1:100): 10)	2.17 (active)
Nc1nc(N)nc(-c2cc(Cl)ccc2Cl)n1 [Irsogladine maleate] (stock concentration (mM, diluted 1:100): 6.9)	-0.44 (inactive)
CCOC(=O)c1ccc(OC(=O)CCCCCNC(=N)N)cc1 [Gabexate mesylate] (stock concentration (mM, diluted 1:100): 7.7)	10.8 (active)
CC(C)(C)NC(=O)[C@@H]1C[C@@H]2CCCC[C@@H]2CN1C[C@@H](O)[C@H](Cc1ccccc1)NC(=O)[C@H](CC(N)=O)NC(=O)c1ccc2ccccc2n1 [Saquinavir mesylate] (stock concentration (mM, diluted 1:100): 8.8)	-2.2
CC(CCCCC(=O)Nc1ccc(C(F)(F)F)cc1)NCCc1cnc[nH]1 (stereo not drawn) (stock concentration (mM, diluted 1:100): 10)	1.41 (inactive)
CO[C@H]1/C=C/O[C@@]2(C)Oc3c(C)c(O)c4c(O)c(c(/C=N/N5CCN(C6CCCC6)CC5)c(O)c4c3C2=O)NC(=O)/C(C)=C\C=C\[C@H](C)[C@H](O)[C@@H](C)[C@@H](O)[C@@H](C)[C@H](OC(C)=O)[C@@H]1C [Rifapentine] (stock concentration (mM, diluted 1:100): 10)	-0.99 (inactive)
O=C(CCCN1CCC(O)(c2ccc(Cl)cc2)CC1)c1ccc(F)cc1 [Haloperidol] (stock concentration (mM, diluted 1:100): 10)	22.7 (active)
C#C[C@]1(O)CC[C@H]2[C@@H]3CCc4cc(OC)ccc4[C@H]3CC[C@@]21C [Mestranol] (stock concentration (mM, diluted 1:100): 10)	3.53 (active)
CC(=O)[C@@]1(O)CC[C@H]2[C@@H]3C[C@H](C)C4=CC(=O)CC[C@]4(C)[C@H]3CC[C@@]21C [Medroxyprogesterone] (stock concentration (mM, diluted 1:100): 10)	4.15 (active)
